# Assay outcomes deposited in PubChem by National Center for Advancing Translational Sciences (NCATS).
# Compounds with a hit are over-represented: about 3.9% of the library has one in this group of screens.
# HT1080 IDH1KD tx – kills HT-1080 cells with IDH1 knockdown; Potency, µM (highest dose often 46.1 µM), hits mostly cytotoxic; HT-1080 IDH1 knockdown viability, ATP luminescence, 48 h; AID 686971; 2% of 360,000 active
#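 Using the IDH1-knockdown HT-1080 line run in the same batch and compound series as the NT line, viability after 48 h at 37 °C was determined by CellTiter-Glo luminescence and expressed as % activity.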
# TGFb inhibitor – blocks TGF-b signaling; HepG2 CAGA-GFP TGF-b/SMAD3 reporter, GFP fluorescence, 18 h; TGF-beta stimulated, 500 pg/mL final; Potency, µM (top dose mostly 46.1 µM), usual class: inhibitors; 1.2% of 410,000 active; note: nearly all actives have a fitted effect of over 65% in size
#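 Inhibition of TGF-beta-driven CAGA-GFP reporter expression in HEPG2 cells is measured by cellular GFP fluorescence after 18 h stimulation with 500 pg/mL recombinant TGF-beta in 1% FBS medium at 37 degrees C.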
# HT1080-NT tox – kills 2HG-producing HT-1080-NT fibrosarcoma cells; HT-1080-NT fibrosarcoma viability, CellTiter-Glo ATP luminescence, 48 h; Potency, µM (doses to about 46.1 µM), hits mostly cytotoxic; 1.6% of 360,000 active;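 note: NT is the 2HG producing partner of a matched IDH1 knockdown line; nearly all actives have a fitted effect of over 55% in size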
#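 Read-out is CellTiter-Glo luminescence after 10 minutes at room temperature, following 48 hours' compound treatment of HT-1080-NT cells (750 cells/well, RPMI, 5% FBS, 37 degrees C).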
# S2 tox – viability counter-screen for ATXN expression inhibitors; S2 cells (HEK-293 line with an ATXN2-luciferase reporter) viability, CellTiter-Fluor protease fluorescence, 24 h; Potency, µM (titrated, usually from 56.7 µM), most hits filed as cytotoxic; 0.49% of 400,000 active; AID 651635; note: nearly all actives have a fitted effect of over 40% in size
# ATXN2 expr inh – reduces ATXN2 reporter expression in HEK-293 cells | HEK-293 ATXN2-luciferase reporter, luminescence, 24 h | 0.72% of 360,000 active | AID 1745845 | Potency, µM (titrated, usually from 57 µM), most hits filed as inhibitors; note: nearly all actives have a fitted effect of over 55% in size
#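 qHTS (up to 57 uM final) was run with 24 h compound exposure of reporter cells at 37 °C. Each well was multiplexed: SteadyGlo luminescence measured ATXN2-luciferase expression after a fluorogenic Gly-Phe-AFC viability readout (25 uM final).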
# HepG2 viability – HepG2 cytotoxicity, counter-screen for TGF-b inhibitors; HepG2 CAGA-GFP viability, ATP luminescence, 18 h; Potency, µM (highest dose often 46.1 µM), most hits filed as cytotoxic; 0.76% of 410,000 active; AID 588856
#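 CellTiter-Glo luminescence gave cytotoxicity after 18 hours at 37 degrees C. The cells were HepG2 CAGA-GFP in 1% FBS DMEM, stimulated with 500 pg/mL TGF-beta after compound addition. %Activity was normalised to no-cell wells (complete cell-killing) and DMSO (no toxicity), and curves were fitted and classified.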
# Numbers stand for hits; - = inactive; ? = inconclusive; . = no result given; ! = not confirmed by another sample. Calls come from the whole dose curve; as a rule, active = well fitted curve in the direction sought with a large enough effect; inconclusive = small, poorly fitted or top-dose-only effect, or another doubt; inactive = no such curve, though single readings can be large; an effect the other way counts as inactive or inconclusive.
SMILES,HT1080 IDH1KD tx,TGFb inhibitor,HT1080-NT tox,S2 tox,ATXN2 expr inh,HepG2 viability
CC1(C(=O)Nc2ccc(Cl)c(C(F)(F)F)c2)Cc2c(-c3ccc(C(N)=O)cc3)ccnc2O1 (configuration not stated),16µM,11µM,16µM,?,-,16µM
CC1c2ccccc2CN1NC(=O)c1ccc(Cl)c(S(N)(=O)=O)c1 (configuration not stated),.,.,.,-,-,.
COc1cc(C)c(Sc2cnc(NC(=O)c3ccc(CNC(C)C(C)(C)C)cc3)s2)cc1C(=O)N1CCN(C(C)=O)CC1 (configuration not stated),.,.,.,.,8.6µM,.
Cc1cc(NC(=O)CCN2CCN(C/C=C/c3ccccc3)CC2)ccc1Br,23µM,?,21µM,-,-,-
O=C(Nc1ccc(Br)c(C(F)(F)F)c1)c1ccc(C(F)(F)F)cc1,13µM,?,21µM,-,?,-
CCCC(=O)NC(NC(=S)Nc1ccc(N=Nc2ccccc2)cc1)C(Cl)(Cl)Cl (configuration not stated),18.4µM,?,?,.,?,-
Fc1ccc(-c2cc(C(F)(F)C(F)F)[nH]n2)cc1,-,?,-,.,-,-
CCOC(=O)c1cnc2c(Cl)c(Cl)ccc2c1N1CCN(C)CC1,16µM,-,15µM,-,-,-
COc1cccc(NC(=O)c2nc(SC)ncc2Cl)c1,-,-,-,-,-,-
Cc1cc(NCCNC2=CC(=O)CCC2)nc2ccccc12,-,-,-,-,-,-
CCOc1ccc(CCNC(=O)CN2C(=O)COc3ccc(S(=O)(=O)N4CCCC4)cc32)cc1,.,?,.,-,-,-
CC(=O)n1cc(N(C(=O)CCl)c2ccc(Cl)cc2)c2ccccc21,6.51µM,?,2.31µM,3.55µM,.,7.94µM
O=C1CC(c2ccccc2)CC(O)=C1C=NCCc1ccccc1 (configuration not stated),-,-,-,-,-,-
CC(C)c1ccc(NS(=O)(=O)c2ccc3[nH]cc(C(=O)NC4CCCCC4)c(=O)c3c2)cc1,.,?,.,.,.,-
CC1CCN(C2CCN(C(=O)c3ccccc3F)CC2)CC1,-,-,-,-,-,11µM
O=C(NC(c1ccc(-c2ccccc2)cc1)c1cnccn1)C1CCN(CCOc2ccc(F)cc2)CC1 (configuration not stated),16.4µM,12.6µM,?,?,?,17.8µM
S=c1nc[nH]c2nc[nH]c12,1.8µM,-,2.3µM,?,?,1.4µM!
c1cncc(OC2CCN(Cc3ccc4c(c3)CN(Cc3ccc5c(c3)CCO5)CCO4)CC2)c1,.,.,.,-,.,.
CCC1(C2CCN(C(=O)c3ccccc3C)CC2)NC(=O)N(CCc2scnc2C)C1=O (configuration not stated),.,.,.,-,.,.
CC(C)(C)c1ccc(-n2ncc3c2CCCC3NC(=O)CCN2CCCC2=O)cc1 (configuration not stated),18.4µM,-,?,-,.,.
Cc1ccc(-c2noc(CN(C(=O)c3ccc(C(C)(C)C)cc3)C(C)C)n2)cc1,.,-,.,-,-,-
COc1ccc(/C=N/NC(=O)c2cccc(NC(=O)c3ccccc3Cl)c2)cc1OC,-,-,-,-,-,-
CCOC(=O)c1cnn(-c2ccc(C(=O)Nc3ccc(OC(F)(F)F)cc3)cc2)c1N,.,-,.,-,-,-
COC(=O)c1cn(NC(=O)c2cc([N+](=O)[O-])ccc2F)c(=O)c2ccccc12,9.2µM,-,?,-,1.06µM,-
COC(c1ccc2c(c1)CN(C(=O)Cn1nc(C)c3ccccc3c1=O)CCO2)C1CCCCC1 (configuration not stated),.,.,.,-,.,.
SMILES,HT1080 IDH1KD tx,TGFb inhibitor,HT1080-NT tox,S2 tox,ATXN2 expr inh,HepG2 viability
CCCC1([C@H](O)C/C=C/[C@H]2[C@H](O)CC(=O)[C@@H]2CCCCCCC(=O)OC)CCC1,.,.,.,35µM,.,.
Cc1ccc2cc(CN(CCN3CCCC3)C(=O)Nc3ccc(F)cc3)c(=O)[nH]c2c1C,?,-,23µM,?,-,-
CCC(=O)NC(=S)Nc1cccc(Cl)c1N1CCCCC1,5.6µM,14µM,4.5µM,-,-,-
Cc1ccc(Cl)cc1NC1=C/C(=N\S(=O)(=O)c2cccs2)c2ccccc2C1=O,4.61µM,3.98µM,3.66µM,11.2µM,2.82µM,3.55µM!
CCC(C)NC(=O)Cn1c(=O)ccc2cc(S(=O)(=O)N3CCCC3)ccc21 (configuration not stated),.,-,.,-,-,-
COc1ccc(-c2cnnc(N/N=C/c3ccc(O)c(OC)c3)n2)cc1,5.17µM,-,?,-,-,-
